About 1,200 (0.39%) of roughly 310,000 compounds were called active. The rule behind the calls is not given here. The list is a sample of the results. Entries with a potency or affinity are not part of this list.
What follows are compounds tested against Large T antigen (Simian virus 40) (UniProt P03070) (assay: TAg ATPase/helicase activity blockers – biochemical (AID 1903)). Details: SV40 large T antigen ATPase/helicase inhibition assay; at 20 µM; stronger effect = higher value.
Sequence of Large T antigen (Simian virus 40) (P03070 whole entry, looked up): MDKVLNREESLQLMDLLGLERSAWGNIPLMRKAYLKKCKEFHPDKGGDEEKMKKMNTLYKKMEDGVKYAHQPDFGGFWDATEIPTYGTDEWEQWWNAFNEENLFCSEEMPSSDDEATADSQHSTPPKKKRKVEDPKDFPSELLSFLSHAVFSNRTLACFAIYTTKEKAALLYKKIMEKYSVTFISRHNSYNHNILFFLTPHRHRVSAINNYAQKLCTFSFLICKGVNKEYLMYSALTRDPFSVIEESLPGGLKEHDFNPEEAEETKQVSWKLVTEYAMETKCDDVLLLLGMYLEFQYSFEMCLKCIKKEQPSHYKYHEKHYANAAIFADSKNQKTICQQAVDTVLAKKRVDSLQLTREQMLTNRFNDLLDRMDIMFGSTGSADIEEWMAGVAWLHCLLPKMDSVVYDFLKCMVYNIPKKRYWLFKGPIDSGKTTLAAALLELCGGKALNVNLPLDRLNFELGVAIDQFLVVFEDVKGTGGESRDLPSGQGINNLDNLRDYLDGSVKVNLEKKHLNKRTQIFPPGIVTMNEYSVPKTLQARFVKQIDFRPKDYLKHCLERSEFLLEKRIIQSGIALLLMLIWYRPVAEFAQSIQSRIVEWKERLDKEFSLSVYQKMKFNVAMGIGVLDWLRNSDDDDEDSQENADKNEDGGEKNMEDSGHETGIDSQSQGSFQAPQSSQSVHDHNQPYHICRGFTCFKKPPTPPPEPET

inhibition, inactive:
COc1cc2c(cc1NC(=S)Nc1cccc3ccccc13)oc1ccccc12 29.9%
CNC(=S)Nc1cc2oc3ccccc3c2cc1OC 18.4%
CN(C)/C=C(\C#N)C(N)=C(C#N)C#N -3.37%
N#CC(=Cc1ccc(O)cc1)C(N)=C(C#N)C#N 8.06%
O=C(N/N=C/C1CC=CCC1)c1cc(Br)ccc1O (stereo not given) 1.73%
CC(=O)O[C@@H]1[C@H]2[C@@H](C[C@@H](C)[C@@H]3C=CC(=O)[C@@]13C)OC(=O)[C@@H]2C 11.5%
C=C1C(=O)O[C@@H]2C[C@@H](C)[C@@H]3C=CC(=O)[C@@]3(C)[C@@H](OC(C)=O)[C@H]12 35.6%
CCOc1cc(/C=C(\C#N)C(N)=O)ccc1OCc1c(C)no[n+]1[O-] 10.9%
COc1ccccc1Oc1ccc(NC(=O)c2ccc(Cl)cc2)cc1 6.92%
CS(=O)(=O)c1ccc(N)cc1 -0.19%
CS(=O)(=O)c1ccc2nc(N)sc2c1 0.3%
CC(C)OC(=O)NC(Nc1ccccc1C(=O)O)(C(F)(F)F)C(F)(F)F 6.18%
Cc1ccc(C(=O)N[C@H](C(=O)Nc2sccc2C(N)=O)C(C)C)cc1 -5.98%
COc1ccc(OCc2nn3c(-c4cccc(OC)c4)nnc3s2)cc1 8.77%
O=C1/C(=C/c2cccnc2)SC(=S)N1Nc1ccccc1 29.5%
O=C(O)c1ccc(/C=C2\SC(=S)N(Nc3ccccc3)C2=O)cc1 32.2%
CC(/C=N/NC(=O)c1sc(N)nc1C)=C\c1ccccc1 17.8%
O=[N+]([O-])c1ccccc1-c1ccc(/C=N/n2cnnc2)o1 14.3%
CC1=C(C#N)C(=O)NC(=O)/C1=C\c1ccc(-c2ccc(C)cc2[N+](=O)[O-])o1 33.3%
CC1=C(C#N)C(=O)NC(=O)/C1=C\c1ccc(-c2cc(C)c(C)cc2[N+](=O)[O-])o1 17.5%
NS(=O)(=O)c1ccc(-c2ccc(/C=C3\C(=O)Nc4cc(Cl)ccc43)o2)cc1 -8.34%
Cc1ccc(-c2ccc(/C=C3/NC(=O)NC3=O)o2)cc1[N+](=O)[O-] 28.5%
Cc1cc(C(=O)O)ccc1-c1ccc(/C=C2\NC(=O)N(Cc3ccc(F)cc3)C2=O)o1 37.5%
O=C(COc1cccc(NC(=O)c2ccccc2)c1)c1ccccc1 5.06%
CCN(C(=O)CN1CCOCC1)c1c(N)n(Cc2ccccc2)c(=O)[nH]c1=O 7.23%
Cc1ccc(S(=O)(=O)NCCNC(=O)CN2CCCC2)cc1 0.78%
CC1(C)CC(=O)N(CC(=O)N2CCN(c3ncccn3)CC2)c2ccccc2S1(=O)=O -1.17%
O=C(NNc1c(Cl)cccc1Cl)c1c(F)cccc1Cl 9.15%
COC(=O)[C@@]12CCCN1[C@H](c1ccc(-c3ccc(F)cc3)cc1)[C@H]1C(=O)N(C)C(=O)[C@H]12 5.03%
Cc1ccc(S(=O)(=O)NC(=O)N(CCC#N)Cc2ccccc2)cc1 10.3%
CC(C)(C)/C(O)=C/c1nc2ccccc2oc1=O 29.2%
Cc1ccc(/C(O)=C/c2nc3cc(C)ccc3oc2=O)cc1 14.5%
COc1ccc(-c2nc(NC(=O)CSCCO)sc2C)cc1 22.1%
O=C1C(O)=C(O)C(=O)c2ccccc21 5.58%
O=S1(=O)N=C(SCCO)c2ccccc21 -3.68%
CCOc1ccc(NC(=S)N(CCN2CCOCC2)Cc2ccc3c(c2)CCCN3CC)cc1 18.7%
CCOC(=O)c1[nH]nc(-c2c(O)cc(C)cc2O)c1-c1csc(C)n1 6.85%
CCCc1cc(-c2[nH]ncc2-c2ccc(C(=O)OCC)o2)c(O)cc1O 18.2%
CCCc1cc2c(=O)c(-c3cscn3)c(C(=O)OCC)oc2cc1O 2.58%
CCOC(=O)c1oc2cc(O)c(CC)cc2c(=O)c1-c1cscn1 7.73%
CN(C)/C=C/C(=O)c1ccc(S(=O)c2ccccc2)cc1 (stereo not given) 12.1%
Cc1cc(/C=N\O)c(C)n1-c1ccncc1 7.77%
Cc1cc(/C=C2/NC(=S)NC2=O)c(C)n1-c1cccnc1 5.09%
Cc1cc(/C=C2\NC(=S)NC2=O)c(C)n1-c1cccnc1 4.58%
Cc1cc(/C=C2/NC(=O)NC2=O)c(C)n1-c1ccncc1 6.66%
COc1ccc2c(c1)CC/C(=C\c1ccc(OC)c(Cn3nc(C)cc3C)c1)C2=O 10.2%
CCCc1nc(-c2ccccc2)c(-c2ccc(OC)c(OC)c2)c(=O)[nH]1 3.66%
O=C(CSc1nnc(CNC(=O)c2cccs2)o1)NC1CCCC1 0.7%
Cc1ccc(C(=O)Cn2nnc(-c3ccccc3)n2)cc1 0.94%
O=C(CCS(=O)(=O)c1cccs1)Nc1ccc(C(=O)NC2CCN(Cc3ccccc3)CC2)cc1 16.1%
O=C(CSCc1c(Cl)cccc1Cl)Nc1ccccc1C(=O)N1CCOCC1 6.94%
CCOC(=O)c1sc(N)c(C(=O)Nc2ccccc2OC)c1C 25.6%
Cc1ccccc1-n1nnnc1SCC(=O)Nc1ccc(S(=O)(=O)N2CCCC2)cc1 -7.07%
COc1ccc2nc(-c3ccc(N)cc3)[nH]c2c1 25.1%
Nc1ccc(-c2nc3ccc([N+](=O)[O-])cc3[nH]2)cc1 1.62%
CC1CCN(C(=O)COC(=O)CSc2ccc(C(N)=O)cc2[N+](=O)[O-])CC1 18.6%
O=C1CCCN1CCNC(=S)Nc1ccccc1 1.29%
O=C1CCCN1CCCNC(=S)Nc1ccccc1 14.1%
COCCOC(=O)C1=C(C)NC(=O)NC1c1ccco1 (stereo not given) 13%
Cc1ccc(NC(=O)C(=O)C2C(=O)Nc3ccccc32)cc1 (stereo not given) 6.13%
O=C(Nc1ccc(F)cc1)C(=O)C1C(=O)Nc2ccccc21 (stereo not given) 16.2%
COc1ccc(CC(=O)NCC(=O)N/N=C/c2sccc2C)cc1 26.5%
Cc1ccc(S(=O)(=O)N2CCN(CC(=O)N/N=C\c3ccc(Cl)c([N+](=O)[O-])c3)CC2)cc1 19.6%
Cc1ccc(S(=O)(=O)N2CCN(CC(=O)N/N=C\c3ccncc3)CC2)cc1 22%
N#Cc1ccc(/C=N/NC(=S)Nc2ccc(S(=O)(=O)N3CCOCC3)cc2)cc1 15.2%
O=S(=O)(c1ccc(NC(=S)N/N=C/c2ccc(N3CCOCC3)cc2)cc1)N1CCOCC1 22.6%
CCCCN(C(=O)NC(=O)Nc1ccccc1C)S(C)(=O)=O 12%
COc1ccc(N2C(=O)CSC2c2cccc(F)c2)cc1 (stereo not given) 9.83%
CC1CC(C)(C)NC(=S)N1CCCC(=O)N1CCN(c2ccc(F)cc2)CC1 (stereo not given) 7.98%
CCOc1cc2c(cc1OCC)C(c1ccccc1OC)OC(=O)C2 (stereo not given) 2.26%
COc1ccc(/C=N/Nc2nc3ccccc3o2)cc1O 28.6%
Cc1ccc(/C=N/Nc2nc3ccccc3[nH]2)s1 18.3%
C(=N\Nc1nc2ccccc2[nH]1)/c1ccccc1 24.9%
COc1cc(/C=N\Nc2nc3ccccc3[nH]2)cc(OC)c1OC 22.4%
COc1ccc(/C=N/Nc2nc3ccccc3[nH]2)cc1OC 26.4%
COc1cc(/C=N\Nc2nc3ccccc3o2)cc(OC)c1OC 12.1%
COc1ccc(-c2noc(N3CCC(C(=O)NCCCN4CCCCC4)CC3)n2)cc1 11.4%
C/C(=N\NC(=O)c1c(Cl)c(C)nn1C)c1cccc(NC(=O)c2cccc(F)c2)c1 27.2%
O=C(Cc1ccccc1)NCC(=O)N/N=C/c1cccnc1 12.9%
O=C1Nc2ccc(S(=O)(=O)N3CCOCC3)c3cccc1c23 3.61%
CCOC(=O)C1=C(C)NC(=O)C(C(N)=O)C12CCCCC2 (stereo not given) 4.24%
CN(CCc1ccccn1)C(=O)CCC1CCCN(C(=O)CN2CCCCCC2)C1 (stereo not given) 16.4%
Cc1cccc(Nc2nc3c(S(=O)(=O)c4ccccc4)nnn3c3ccccc23)c1 8.95%
CCCN1C(=O)/C(=N\OCC(=O)NC23CC4CC(CC(C4)C2)C3)c2ccccc21 19.7%
COc1ccc(C2CC(=O)c3cnc(N4CCc5ccccc54)nc3C2)cc1OC (stereo not given) 6.12%
CCOC(=O)C(CC)n1nc(C)n2c(cc3sccc32)c1=O (stereo not given) 9.17%
Cc1cc(N)ccc1N1CCCC1 11.3%
Cc1cc(N)ccc1-n1c(C)ccc1C 15.8%
Cc1ccc(CNC(C)(C)CO)cc1 1.14%
Cc1nc(-c2ccccc2O)n(S(=O)(=O)N(C)C)n1 12.3%
CCN(C(=O)c1ccc(Cl)c([N+](=O)[O-])c1)c1ccccc1 4.72%
CCN(CC(=O)Nc1ccc(NC(C)=O)cc1)C(=O)c1ccc(NC2CC2)c([N+](=O)[O-])c1 9.29%
COCCNC(=O)C(=O)c1cc(C)n(-c2ccc([N+](=O)[O-])cc2)c1C 3.94%
CCN1C(=O)c2ccccc2Sc2ccc(C(=O)NCCCN3CCCCC3)cc21 10.1%
CCc1nnc(NC(=O)COc2ccc(N(C)S(=O)(=O)c3ccc(C)cc3)cc2)s1 4.23%
